Bioassay records as filed in PubChem BioAssay.
hNpr1 antagonist: antagonists of human natriuretic peptide receptor Npr1; P16066; HEK293 hNpr1 GloSensor cGMP, ANP-stimulated luminescence; AID 1347048; Potency, µM (series often up to 46.3 µM), without a hit: at the top dose activity change, negative = inhibition, hits mostly inhibitors; 76,000 compounds, 1.6% hits; calls by dose curve; note: nearly all actives have a fitted effect of over 60% in size
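HEK293 cells stably expressing human Npr1 and cGMP GloSensor pGS-40F, loaded 2 h with 2% GloSensor reagent, given compound 30 min at room temperature. Luminescence read before and 20 min after 0.1 nM hNppA.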
HEK293 tox: HEK 293 cell cytotoxicity; Potency, µM (highest dose often 115 µM), inactives show top-dose activity change, negative = cytotoxicity, hits mostly inhibitors; 94,000 compounds, 6.6% hits; HEK 293 viability, ATP luminescence (CellTiter-Glo), 48-72 h; AID 1345083; note: nearly all actives have a fitted effect of over 60% in size
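Cytotoxicity was scored by loss of ATP-coupled luminescence (CellTiter-Glo) in HEK 293 cells. Compound treatment ran 48 or 72 hr at 37 degree Celsius, 5% CO2, 95% humidity.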
GPT2 inhibitor: inhibitors of human GPT2 alanine aminotransferase | Potency, µM (series often up to 57.7 µM), for inactives: top-dose activity change, negative = inhibition, most hits filed as inhibitors | Recombinant GPT2, coupled pyruvate oxidase/HRP Amplex Red fluorescence | 100,000 compounds, 0.25% hits | Q8TD30; note: nearly all actives have a fitted effect of over 60% in size
Target sequence (Q8TD30 whole entry, looked up): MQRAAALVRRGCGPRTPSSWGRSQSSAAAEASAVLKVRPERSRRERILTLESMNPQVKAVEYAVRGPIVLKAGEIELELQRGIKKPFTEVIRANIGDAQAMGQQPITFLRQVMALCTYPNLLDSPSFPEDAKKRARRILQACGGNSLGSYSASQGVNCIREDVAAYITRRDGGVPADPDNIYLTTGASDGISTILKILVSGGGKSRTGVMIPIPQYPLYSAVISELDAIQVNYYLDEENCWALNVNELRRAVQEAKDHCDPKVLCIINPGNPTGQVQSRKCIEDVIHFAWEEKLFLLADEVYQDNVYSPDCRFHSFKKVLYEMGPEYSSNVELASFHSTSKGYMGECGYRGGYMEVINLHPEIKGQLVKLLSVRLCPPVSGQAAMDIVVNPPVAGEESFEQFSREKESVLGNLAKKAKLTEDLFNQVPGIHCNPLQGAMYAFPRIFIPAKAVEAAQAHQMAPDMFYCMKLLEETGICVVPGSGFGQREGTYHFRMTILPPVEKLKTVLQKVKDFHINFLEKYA
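Recombinant GPT2 (10ng/uL) with 250uM a-KG and 2mM L-alanine, 30 min at room temperature, in HEPES pH 7.5 buffer. Pyruvate detected by pyruvate oxidase/HRP/Amplex Red fluorescence after 30 min in the dark; AOA (50uM) as positive control.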
3T3 cytotox: cytotoxic compounds in NIH 3T3 cells | 94,000 compounds, 4.3% hits | NIH 3T3 viability, CellTiter-Glo ATP luminescence, 48-72 h | Potency, µM (top dose mostly 96.7 µM), for the others: top-dose activity change, negative = cytotoxicity, hits mostly inhibitors; note: nearly all actives have a fitted effect of over 55% in size
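Mouse fibroblast NIH 3T3 cells, 400 per well, received compound via pintool and were incubated for 48 or 72 hr prior to CellTiter-Glo ATP luminescence measurement.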
Luciferase inh: inhibitors of firefly (Photinus pyralis) luciferase | purified P. pyralis luciferase, luminescence, biochemical | Potency, µM (series often up to 115 µM), actives largely listed as inhibitors | 76,000 compounds, 2.5% hits | AID 1347043; note: nearly all actives have a fitted effect of over 65% in size
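Luminescence read by CCD imaging after purified firefly luciferase (10nM final) was added to substrate buffer holding 10uM D-luciferin and 10uM ATP, pH 7.5, pre-dosed with compound.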
Numbers without * were called inactive; [ ] = dose if it differs, or a comment. Hits are enriched below; roughly 10% of the tested compounds scored in any of these assays. Unless noted, calls come from the whole dose curve; as a rule, active = well fitted curve in the direction sought with a large enough effect; inconclusive = small, poorly fitted or top-dose-only effect, or another doubt; inactive = no such curve, though single readings can be large; an effect the other way counts as inactive or inconclusive. % is set by controls: 0 for no effect and ±100 for the full control effect; potency is the fitted concentration of half-maximal effect.

Results for O=C1c2c(nc(COc3ccc4c(c3)OCO4)n2Cc2ccccc2)NCCN1CCOc1ccccc1 ?
hNpr1 antagonist: -28%; HEK293 tox: 40µM*; GPT2 inhibitor: -7%; 3T3 cytotox: inconclusive; Luciferase inh: inactive

Results for CC(C)c1ccc(-c2nc(C3CC(=O)N(c4ccc(F)cc4)C3)no2)cc1 (centres undefined) ?
hNpr1 antagonist: inconclusive; HEK293 tox: 35µM*; GPT2 inhibitor: inactive; 3T3 cytotox: -20%; Luciferase inh: inactive

Results for COc1ccc(OCC(O)CN2CCC(=O)N(C3CCCC3)Cc3ccccc32)cc1 (centres undefined) ?
HEK293 tox: 40µM*; 3T3 cytotox: inconclusive

What do the screens show for `COc1cccc(CC(=O)N2CCC3(CC2)CC(Cc2nc(-c4ccncc4)no2)CCO3)c1` (centres undefined)?
hNpr1 antagonist: inconclusive; HEK293 tox: 40µM*; GPT2 inhibitor: -2%; 3T3 cytotox: inconclusive; Luciferase inh: inactive

How did CC(=O)c1ccc(NC(=O)O[C@@H]2CO[C@H]3[C@@H]2OC[C@@H]3n2nnnc2SCc2ccco2)cc1 do in these assays?
hNpr1 antagonist: -1%; HEK293 tox: 1%; GPT2 inhibitor: -3%; 3T3 cytotox: 2%; Luciferase inh: inactive

Results for COc1cc(F)cc(-c2cccc(CCOc3cnc4c(ccn4CC(=O)O)c3)c2)c1 ?
hNpr1 antagonist: 0%[70.6 µM]; HEK293 tox: inconclusive; GPT2 inhibitor: -9%[88.5 µM]; 3T3 cytotox: inconclusive; Luciferase inh: inactive

Results for COc1ccc(Nc2ccnc(N3CCN(C(=O)c4ccccc4Cl)CC3)n2)cc1 ?
HEK293 tox: 40µM*; GPT2 inhibitor: -2%; 3T3 cytotox: inconclusive

Results for CCN1c2cc(C(=O)N3CCN(C4CCCCC4)CC3)ccc2C(=O)N2CCCCCC21 (centres undefined) ?
hNpr1 antagonist: -8%; HEK293 tox: inconclusive; GPT2 inhibitor: 1%; 3T3 cytotox: -13%; Luciferase inh: inactive

What do the screens show for `COCC(=O)N1CC(Oc2ccc(-c3noc(-c4ccncc4)n3)cc2)C1`?
hNpr1 antagonist: inconclusive; HEK293 tox: inconclusive; GPT2 inhibitor: 4%; 3T3 cytotox: inconclusive; Luciferase inh: inconclusive

What do the screens show for `COc1ccc(NC(=O)N[C@H]2CO[C@H]3[C@@H]2OC[C@H]3OC(=O)Nc2ccc(OC)cc2)cc1`?
hNpr1 antagonist: -2%; HEK293 tox: -9%; GPT2 inhibitor: 3%; 3T3 cytotox: inactive; Luciferase inh: inconclusive

How did COc1ccc(-c2cc3c(=O)n(CCNC(=O)c4ccsc4)ccn3n2)cc1 do in these assays?
hNpr1 antagonist: -24%; HEK293 tox: inconclusive; GPT2 inhibitor: 0%; 3T3 cytotox: -20%; Luciferase inh: 4.5µM*

Results for Cc1cc(C)n2c(C(=O)N[C@@H]3COCC[C@@H]3OCc3ccccc3)nnc2n1 ?
hNpr1 antagonist: 5%; HEK293 tox: -1%; GPT2 inhibitor: inactive[11.5 µM]; 3T3 cytotox: -12%; Luciferase inh: inactive

Results for CC(=O)N1CCC(C(=O)N2CCn3nc(Cc4ccccc4)cc3C2)CC1 ?
hNpr1 antagonist: 1%; HEK293 tox: inactive; GPT2 inhibitor: 1%[11.5 µM]; 3T3 cytotox: -19%; Luciferase inh: inactive

What do the screens show for `CC(C)(C)CC(=O)N1CC[C@@H](CC(=O)O)[C@@H](CCN2CCN(c3ccccc3)CC2)C1`?
hNpr1 antagonist: 0%[70.6 µM]; HEK293 tox: -5%[172 µM]; GPT2 inhibitor: inactive; 3T3 cytotox: 3%[174 µM]; Luciferase inh: inactive

Results for O=C(c1ccc2cc[nH]c2c1)N1CCC(n2cc(-c3nc(-c4ccccc4)no3)nn2)CC1 ?
hNpr1 antagonist: -22%; HEK293 tox: 40µM*; GPT2 inhibitor: inactive; 3T3 cytotox: inconclusive; Luciferase inh: inconclusive

Results for Cc1ccccc1CNC(=O)C1CCCN(Cc2ccncc2)CCC(=O)NCC1 (centres undefined) ?
hNpr1 antagonist: 4%; HEK293 tox: -17%; GPT2 inhibitor: -3%; 3T3 cytotox: -9%; Luciferase inh: inactive

What do the screens show for `Cc1sc(C)c(C(=O)NC2(c3ccc(C(=O)O)cc3)CC2)c1Cc1ccc(C(F)(F)F)cc1`?
GPT2 inhibitor: inactive

Results for CC(C)c1cccc(-c2cc(NCc3ccccn3)nc3[nH]ccc23)n1 ?
hNpr1 antagonist: -4%; HEK293 tox: 45µM*; GPT2 inhibitor: 1%; 3T3 cytotox: inconclusive; Luciferase inh: inconclusive

How did CC1=C[C@@H](CN2CCN(C)CC2)[C@H](C(C)C)C[C@H]1Cc1nnc(-c2ccccc2F)o1 do in these assays?
hNpr1 antagonist: 1%[70.6 µM]; HEK293 tox: 45µM*; GPT2 inhibitor: -3%[88.5 µM]; 3T3 cytotox: inconclusive; Luciferase inh: inactive

How did CCCNC(=O)N1CCC(c2noc(-c3ccccc3)n2)C1 (centres undefined) do in these assays?
hNpr1 antagonist: 1%; HEK293 tox: inconclusive; GPT2 inhibitor: -2%; 3T3 cytotox: inconclusive; Luciferase inh: inactive

What do the screens show for `COCc1nc2nc(-c3ccccc3)c(-c3ccc(N4CCN(C)CC4)nc3)cc2n1C`?
hNpr1 antagonist: 14µM*; HEK293 tox: inconclusive; GPT2 inhibitor: -26%[88.5 µM]; 3T3 cytotox: inconclusive; Luciferase inh: inconclusive

Results for COc1ccc2[nH]c(C[C@@H]3C[C@@H](C(C)C)[C@H](CNCc4ccccc4O)C=C3C)nc2n1 ?
hNpr1 antagonist: inconclusive; HEK293 tox: 45µM*; GPT2 inhibitor: -3%[88.5 µM]; 3T3 cytotox: 35µM*; Luciferase inh: inactive

Results for CC(O)c1cc2n(n1)CCCN(Cc1cccc(OC3CCCC3)c1)C2 (centres undefined) ?
hNpr1 antagonist: inconclusive; HEK293 tox: inconclusive; GPT2 inhibitor: inactive; 3T3 cytotox: inconclusive; Luciferase inh: inactive

Results for CCCN1CCCC2(CCN(C(=O)c3conc3-c3ccccc3)C2)C1=O (centres undefined) ?
hNpr1 antagonist: 2%; HEK293 tox: -21%; GPT2 inhibitor: 4%[11.5 µM]; 3T3 cytotox: -8%; Luciferase inh: inactive

How did CC(C)c1ccc(-c2nc(C3CC(=O)N(c4ccc(F)c(Cl)c4)C3)no2)cc1 (centres undefined) do in these assays?
hNpr1 antagonist: inconclusive; HEK293 tox: inconclusive; GPT2 inhibitor: inactive; 3T3 cytotox: inconclusive; Luciferase inh: inactive

Results for O=C(N[C@@H]1CN(c2ncccn2)C[C@H]1CO)C1CC=CC1 ?
hNpr1 antagonist: -7%; HEK293 tox: -10%; GPT2 inhibitor: inactive; 3T3 cytotox: -21%; Luciferase inh: inactive

What do the screens show for `CCOc1nccn2c(-c3ccc(CNc4ccc(OC)nc4)cc3)cnc12`?
hNpr1 antagonist: -14%[70.6 µM]; HEK293 tox: inconclusive; GPT2 inhibitor: inconclusive; 3T3 cytotox: inconclusive; Luciferase inh: 22µM*

What do the screens show for `O=C(c1cccc(F)c1)N1CCC2(CC1)N=C(c1ccccc1)NO2`?
hNpr1 antagonist: 4%; HEK293 tox: -9%; GPT2 inhibitor: -20%; 3T3 cytotox: 2%; Luciferase inh: inactive
